PubChem BioAssay (NCATS)
Results filed as inconclusive are left out. Unmarked numbers belong to inactive results. Calls of active or inactive are those of the source. Calls come from the whole dose curve; as a rule, active = well fitted cell-killing curve with a large enough effect; inconclusive = small, poorly fitted or top-dose-only effect, or effect the other way; inactive = no such curve, though single readings can be large or run the other way.
Potency is the fitted concentration of half-maximal effect.

Assay: Viability qHTS for spleen associated tyrosine kinase inhibitor (SYKi) drug resistant MV4-11 cells (AID 1963824); note: nearly all actives have a fitted effect of over 35% in size
Conditions: SYKi-resistant MV4-11 viability, CellTiter-Glo, 72 h; series mostly up to 45 µM; viability, % of control: at the top concentration
Procedure, shortened: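 SYK-inhibitor-resistant MV4-11 AML cells were seeded at 500 per well onto compound and cultured 72 hours (37 °C, 5% CO2). CellTiter-Glo was then added, and after 10 min at room temperature, luminescence gave viability.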
With CCCn1c(=O)c2[nH]c(-c3ccc(OCC(=O)O)cc3)nc2n(CCC)c1=O the “viability, % of control” value was 97.3%.
With O=C1/C(=C/c2ccc(O)c(O)c2)Oc2ccccc21 the Potency was 0.517 µM (active).
With Cc1cc(C)cc(Oc2ccc(CNC(=O)[C@H](C)N)cc2C)c1 the Potency was 16.6 µM (active).
For O=C(Cc1c(F)cccc1F)Nc1cc(OCc2ccc(Cl)cc2)ccn1, the Potency was 14.6 µM (active).
With O=C1NC(=O)c2cc(Nc3ccccc3)c(Nc3ccccc3)cc21 the Potency was 9.2 µM (active).
In the case of O=C1NC(=NCc2cccs2)S/C1=C/c1ccc2ncccc2c1, the Potency is reported as 1.84 µM (active).
With C=C1C(=O)OC2CC(COC(=O)C(C)C)=C(C(C)CCCOC(C)=O)[C@@H](OC(C)=O)C12 (stereo not given in full) the Potency was 8.93 µM (active).
For C/C=C/C=C/C(=O)O[C@@H]1C=C2COC(=O)[C@]2(O)[C@@]2(C)CCCC(C)(C)[C@H]12, the Potency was 16.1 µM (active).
In the case of CCc1cc2c(cc1CC)CC(NCC(O)c1ccc(O)c3[nH]c(=O)ccc13)C2 (stereo not given), the Potency is reported as 13 µM (active).
For CC(=O)c1ccc(O[C@@H]2O[C@H](CO)[C@@H](O)[C@H](O)[C@H]2O)cc1, the “viability, % of control” value was 84.4%.
